The values that follow come from PubChem BioAssay (Tox21).

Inconclusive results are not listed. Unmarked numbers belong to inactive results. Calls of active or inactive are those of the source. Unless noted, calls follow the shape of the dose curve; as a rule, active = well fitted curve in the direction sought with a large enough effect in the repeat runs; inconclusive = weak or mixed curves; inactive = no such curve, though single readings can be large; an effect the other way counts as inactive or inconclusive.

A short description of test [1]: qHTS assay to identify aromatase inhibitors - cell viability counter screen (AID 743084).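 Also: cells stimulated with testosterone during compound exposure; nearly all actives have a fitted effect of over 55% in size.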
For test [2], the target named is Aryl hydrocarbon receptor (Homo sapiens) (UniProt P35869). Put plainly: qHTS assay to identify small molecule that activate the aryl hydrocarbon receptor (AhR) signaling pathway (AID 743085). Also: nearly all actives have a fitted effect of over 15% in size. Also: potency is read from the fitted curve at half-maximal effect.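 As to activation: HG2L7.5c1 human HepG2 liver cells with stably integrated DRE-driven firefly reporter; series mostly up to about 70 µM.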 A digest of the protocol:
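Steps: seed HepG2-AhR-luc cells; allow 5 h at 37C; pin-transfer test compound or vehicle; incubate 24 h at 37C; add viability dye (30 min, 37C) and read fluorescence; add luciferase substrate (30 min, RT) and read luminescence.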
For orientation: qHTS replaces the single test concentration by a dilution series.

Test [3] can be described thus: qHTS assay to identify small molecule that activate the aryl hydrocarbon receptor (AhR) signaling pathway - cell viability counter screen (AID 743086). Also: series mostly up to about 70 µM; nearly all actives have a fitted effect of over 45% in size. A digest of the protocol: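 Cytotoxicity counter screen: CellTiter-Fluor signal (30 min, 37 C) in 4000 HepG2 cells/well carrying the DRE-luciferase reporter, following 24 h compound exposure at 37 C.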
A short description of test [4]: qHTS assay to identify small molecule antagonists of the peroxisome proliferator-activated receptor gamma (PPARg) signaling pathway - cell viability counter screen (AID 743194). Also: nearly all actives have a fitted effect of over 55% in size. The essentials: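 Viability was measured as CellTiter-Glo luminescence in GeneBLAzer PPARg UAS-bla HEK293H cells. These cells had been exposed 17 h at 37 C to compounds together with rosiglitazone at 50 nM final, with the beta-lactamase readout taken in the same wells.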

Test [5] can be described thus: qHTS assay for small molecule agonists of the antioxidant response element (ARE) signaling pathway - cell viability counter screen (AID 743203; calls by dose curve; also: nearly all actives have a fitted effect of over 55% in size; also: potency is read from the fitted curve at half-maximal effect). The essentials: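 Parallel cytotoxicity read-out for the ARE-bla screen: HepG2 reporter cells, 16 hrs with compounds, then CellTiter-Glo luminescence.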
Test [6] can be described thus: qHTS assay for small molecule activators of the heat shock response signaling pathway - cell viability counter screen (AID 743209). Also: nearly all actives have a fitted effect of over 50% in size. The essentials:
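To flag cytotoxic compounds, HSE-bla HeLa cells plated at 1500 cells/well were dosed for 5 h at 37 C, followed by the reporter FRET read and then CellTiter-Glo, with luminescence recorded 30 min after reagent addition.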

The nature of test [7]: qHTS assay for small molecule agonists of the antioxidant response element (ARE) signaling pathway (AID 743202; active = well fitted activation curve with a large enough effect in the signal ratio in the repeat runs, not every such curve was filed as active; the % refers to the signal ratio; also: potency is read from the fitted curve at half-maximal effect). A digest of the protocol: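 After 16 hours of compound treatment at 37 C, HepG2 cells with a stably integrated ARE-driven beta-lactamase reporter were loaded 2 hours at room temperature with LiveBLAzer B/G FRET substrate and fluorescence intensity measured.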
Test [8] in a line: qHTS assay for small molecule activators of the heat shock response signaling pathway (AID 743210; active = well fitted activation curve with a large enough effect in the signal ratio in the repeat runs, with a control signal flat, not every such curve was filed as active; the % refers to the signal ratio; also: series mostly up to about 63 µM). The essentials: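 Compound exposure lasted 5 h at 37 C in HeLa cells carrying a heat-shock-element-driven beta-lactamase reporter. Read-out: fluorescence intensity after 2.5 h room-temperature loading with LiveBLAzer B/G FRET substrate.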
Test [9] has as its target Peroxisome proliferator-activated receptor gamma (Homo sapiens) (UniProt P37231). Put plainly: qHTS assay to identify small molecule antagonists of the peroxisome proliferator-activated receptor gamma (PPARg) signaling pathway (AID 743191; calls by dose curve; also: series mostly up to about 63 µM; nearly all actives have a fitted effect of over 30% in size). A digest of the protocol:
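Beta-lactamase reporter under UAS control in HEK293H PPARg-bla cells; compound treatment 17 h at 37C. Read-out: fluorescence intensity after 1 h room-temperature incubation with LiveBLAzer B/G FRET substrate.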

Aryl hydrocarbon receptor (Homo sapiens), sequence (P35869 whole entry, looked up): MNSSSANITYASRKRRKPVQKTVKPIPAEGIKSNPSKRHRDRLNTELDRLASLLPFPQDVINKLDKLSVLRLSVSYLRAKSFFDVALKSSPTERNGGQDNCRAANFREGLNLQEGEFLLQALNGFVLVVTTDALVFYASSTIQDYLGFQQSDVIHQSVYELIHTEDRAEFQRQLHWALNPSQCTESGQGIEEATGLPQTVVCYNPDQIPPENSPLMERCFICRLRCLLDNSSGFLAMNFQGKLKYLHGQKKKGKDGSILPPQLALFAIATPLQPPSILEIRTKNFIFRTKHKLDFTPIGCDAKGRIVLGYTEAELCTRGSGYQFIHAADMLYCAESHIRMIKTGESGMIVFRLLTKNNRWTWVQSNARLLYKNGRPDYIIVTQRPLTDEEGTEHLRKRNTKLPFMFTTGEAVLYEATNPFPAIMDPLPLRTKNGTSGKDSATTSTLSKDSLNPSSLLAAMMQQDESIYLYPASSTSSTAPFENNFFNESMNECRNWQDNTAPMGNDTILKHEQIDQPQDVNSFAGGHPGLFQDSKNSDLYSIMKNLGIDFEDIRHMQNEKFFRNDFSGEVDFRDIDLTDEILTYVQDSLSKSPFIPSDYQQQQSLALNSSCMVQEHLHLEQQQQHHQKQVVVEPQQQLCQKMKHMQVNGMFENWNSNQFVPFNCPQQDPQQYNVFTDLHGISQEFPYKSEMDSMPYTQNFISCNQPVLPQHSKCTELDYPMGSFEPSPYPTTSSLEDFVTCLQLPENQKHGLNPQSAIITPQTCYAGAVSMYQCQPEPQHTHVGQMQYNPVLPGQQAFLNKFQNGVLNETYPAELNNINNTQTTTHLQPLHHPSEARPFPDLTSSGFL
Peroxisome proliferator-activated receptor gamma (Homo sapiens), sequence (P37231 whole entry, looked up): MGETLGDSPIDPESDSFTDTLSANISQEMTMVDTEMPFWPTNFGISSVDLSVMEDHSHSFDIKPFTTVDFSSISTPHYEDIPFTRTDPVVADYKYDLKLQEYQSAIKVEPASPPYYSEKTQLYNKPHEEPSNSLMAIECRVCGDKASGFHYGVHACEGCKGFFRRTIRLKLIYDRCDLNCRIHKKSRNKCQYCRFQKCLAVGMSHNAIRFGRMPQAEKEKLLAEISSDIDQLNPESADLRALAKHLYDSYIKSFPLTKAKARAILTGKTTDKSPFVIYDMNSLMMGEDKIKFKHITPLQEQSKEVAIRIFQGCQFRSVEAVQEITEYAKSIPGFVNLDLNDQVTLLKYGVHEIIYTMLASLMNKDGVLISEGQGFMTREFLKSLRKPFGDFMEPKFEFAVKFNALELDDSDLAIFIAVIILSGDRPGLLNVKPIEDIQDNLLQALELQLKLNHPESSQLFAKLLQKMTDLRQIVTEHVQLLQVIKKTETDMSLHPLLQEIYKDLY

As to `CCCCC(=O)O[C@]1(C(=O)CO)[C@H](C)C[C@H]2[C@@H]3CCC4=CC(=O)C=C[C@]4(C)[C@@]3(F)[C@@H](O)C[C@@]21C`, the Potency entry in test [1], in test [2], in test [4] and in test [5] was “inactive” in each case. In addition, the molecule was called inactive in [3] and in [6].

On to `O=CCCc1ccccc1`, for which the Potency entry in test [1], in [2], in [7], in test [5] and in [8] was “inactive” in each case. For the same molecule, the molecule was classed as inactive in test [3] and in test [6].

As to `CC(C)=CCCC(C)CCOC=O` (stereo not drawn), the Potency result in [1] and in test [2] was “inactive” in each case. In test [3], the molecule was called inactive. Besides, in test [5], the Potency was 54.5 µM (active).

On to `CC(C)=CCC[C@](C)(O)[C@@H]1CC=C(C)CC1`, for which the Potency result in [1], in [2] and in test [5] was “inactive” throughout. The outcome in test [3] was inactive.

For `CCCCCOc1ccc(C2SC(=O)NC2=O)cc1OCC` (stereo not drawn), the Potency result in test [1], in test [7], in [5] and in [8] was “inactive” in each case. In addition, the Potency in test [2] is 29.8 µM (active). The molecule was called inactive in test [3] and in test [6].

Regarding `OCCN(CCO)c1ccccc1`, the Potency result in [1], in [2], in test [4], in test [5] and in [8] was “inactive” in each case. The molecule was classed as inactive in test [3] and in [6].

With `C=CCCC=C`, the Potency result in test [1], in test [2], in test [4], in [7] and in [5] was “inactive” throughout. Besides, the outcome in test [3] was inactive.

For the molecule `CC1=C2[C@H](/C=C(\C)C(=O)O)CC[C@@H](C)[C@H]2CC1`, the Potency entry in test [1], in test [2], in [4] and in test [5] was “inactive” each time. In addition, the molecule was classed as inactive in test [3] and in [6].

With `CCCN(CCC)C(=O)C(CCC(=O)O)NC(=O)c1ccccc1` (stereo not drawn), the Potency result in test [1], in test [2], in test [7], in [5] and in test [8] was “inactive” in each case. For the same molecule, the molecule was classed as inactive in test [3] and in test [6].

For `CCOC(=O)CS`, the Potency result in [1], in test [2], in test [4], in test [7], in [5] and in test [8] was “inactive” throughout. Besides, the result in test [3] was inactive.

With `NCCCN1CCN(CCCN)CC1`, the Potency result in test [1], in test [2], in [4], in test [7], in [5] and in [8] was “inactive” each time. Besides, the call in test [3] and in test [6] was inactive.

For the molecule `C1CCOC1`, the Potency result in [1], in test [2], in test [4], in [7], in [5] and in test [8] was “inactive” throughout. The molecule was classed as inactive in [3] and in [6].

With `CCNCCO`, the Potency result in test [1], in test [2], in test [4], in [5] and in test [8] was “inactive” throughout. In addition, the result in [3] and in test [6] was inactive.

On to `O=c1[nH]c(=O)n([C@H]2C[C@H](O)[C@@H](CO)O2)cc1C(F)(F)F`, for which the Potency result in [1], in [2], in test [4] and in test [5] was “inactive” each time. Besides, the molecule was classed as inactive in [3] and in test [6].

Turning to `O=C(O)c1ccccc1Nc1cc(Cl)ccc1C(=O)O`, the Potency result in test [1], in test [2], in [4], in [7] and in [5] was “inactive” in each case. For the same molecule, the molecule was called inactive in test [3].

`O=C(CC(=O)C(F)(F)F)c1ccccc1`: the Potency result in test [1], in test [2], in [7] and in test [5] was “inactive” throughout. For the same molecule, the result in test [3] and in test [6] was inactive.

Turning to `CCOc1ccc2nc(N)sc2c1`, the Potency entry in [1], in test [4], in test [5] and in test [8] was “inactive” throughout. Besides, the Potency in test [2] was 2.15 µM (active); in [7], 48.2 µM (active). Moreover, the result in [3] was inactive.

Regarding `CCCCNc1cc(C(=O)O)cc(S(N)(=O)=O)c1Oc1ccccc1`, the Potency entry in test [1], in test [2], in [4], in [5] and in test [8] was “inactive” in each case. In addition, the molecule was classed as inactive in [3] and in test [6].

Consider `Cc1nnc(SCC2=C(C(=O)O)N3C(=O)[C@@H](NC(=O)Cn4cnnn4)[C@H]3SC2)s1`, for which the Potency entry in test [1], in test [2], in test [4], in test [5] and in test [8] was “inactive” throughout. Also, the call in test [3] and in [6] was inactive.

Regarding `O=c1oc2c(O)c(O)cc3c(=O)oc4c(O)c(O)cc1c4c23`, the Potency entry in test [1], in test [2], in test [4], in test [5] and in [8] was “inactive” each time. Besides, the molecule was classed as inactive in [3] and in test [6].

As for `ClC(Cl)Cl`, the Potency result in test [1], in test [2], in test [4], in test [7], in test [5] and in test [8] was “inactive” in each case. The molecule was classed as inactive in test [3] and in test [6].

For the molecule `CCCc1c2oc(C(=O)O)cc(=O)c2cc2c(=O)cc(C(=O)O)n(CC)c12`, the Potency result in test [1], in [2], in test [4], in [7], in [5] and in test [8] was “inactive” each time. For the same molecule, in test [3], the call was inactive.

Consider `Cc1ccsc1C(=CCCN1CCC[C@@H](C(=O)O)C1)c1sccc1C`, for which the Potency result in test [1], in test [2], in [4] and in test [5] was “inactive” in each case. The molecule was classed as inactive in test [3] and in [6].

On to `C=Cc1ccccc1`, for which the Potency result in test [1], in test [2], in test [4], in test [7], in test [5] and in test [8] was “inactive” in each case. For the same molecule, the result in test [3] and in test [6] was inactive.

Take `CC1(C)S[C@@H]2[C@H](NC(=O)C(C(=O)O)c3ccccc3)C(=O)N2[C@H]1C(=O)O` (stereo partly drawn): the Potency result in test [1], in [2], in test [4], in [5] and in test [8] was “inactive” throughout. Further, the result in test [3] and in test [6] was inactive.

Regarding `NS(=O)(=O)c1cc(-c2nn[nH]n2)c(NCc2cccs2)cc1Cl`, the Potency result in test [1], in [2], in test [4] and in test [5] was “inactive” in each case. Besides, the molecule was classed as inactive in [3]. Besides, the Potency in test [7] was 10.6 µM (active).

Take `CC1=C(CC(=O)O)c2cc(F)ccc2/C1=C\c1ccc(S(C)(=O)=O)cc1`: the Potency result in [1], in test [2], in test [4] and in test [5] was “inactive” throughout. Also, the outcome in test [3] was inactive.

For `CC(=O)Nc1ccc(C)c(Cl)c1`, the Potency entry in test [1], in [2], in test [4], in test [5] and in test [8] was “inactive” each time. Besides, the outcome in test [3] and in [6] was inactive.

As to `COC(=O)c1ccc(OC)cc1`, the Potency result in [1], in test [2], in test [4], in test [7], in test [5] and in [8] was “inactive” throughout. For the same molecule, the call in [3] and in [6] was inactive.

As to `CCC(=O)Nc1ccc(O)cc1`, the Potency entry in [1], in [2], in test [4], in test [5] and in [8] was “inactive” throughout. In addition, the result in test [3] and in test [6] was inactive.

With `C=O`, the Potency entry in test [1], in [2], in test [4], in test [7], in test [5] and in test [8] was “inactive” throughout. The result in test [3] and in test [6] was inactive.

On to `N#Cc1ccc(C(c2ccc(C#N)cc2)n2cncn2)cc1`, for which the Potency result in test [1], in test [2], in [9], in test [5] and in [8] was “inactive” throughout. The call in [3] and in [6] was inactive.

With `O=C(O)CN(CCN(CC(=O)O)CC(=O)O)CCN(CC(=O)O)CC(=O)O`, the Potency entry in test [1], in [2], in test [4], in test [5] and in test [8] was “inactive” throughout. The outcome in [3] and in test [6] was inactive.

Take `OCc1ccccc1O`: the Potency result in [1], in test [2], in test [4], in test [5] and in [8] was “inactive” in each case. For the same molecule, the outcome in [3] and in test [6] was inactive.

For `CC(C)NC[C@@H](O)COc1cccc2ccccc12`, the Potency entry in [1], in test [4], in [5] and in test [8] was “inactive” each time. In [3], the call was inactive.
